Sampled rows, rich in hits. Any-hit rate of the full collection: about 1.1%.
RecA intein inh: Mtb RecA intein splicing inhibitors, primary screen, biochemical, fluorescence, HTS | cell-free RecA intein splicing | Protein RecA (Mycobacterium tuberculosis (strain ATCC 25618 / H37Rv)), P9WHJ3 | 290,000 compounds, 0.75% hits | inhibition, % (no concentration beside the values); in the data active = inhibition above about 30%;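 note: 0% = vehicle wells and 100% = reference inhibitor control wells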
UGM FP inh: M. tuberculosis UGM enzyme inhibitors, primary screen, biochemical, fluorescence polarization, single point; purified UGM, fluorescence polarization probe displacement; inhibition, % at 10 µM; 320,000 compounds, 0.06% hits; AID 504406, 2011; in the data active = inhibition above about 10%, passing the limit was not always enough
SSB-PriA inh: inhibitors of Klebsiella pneumoniae PriA binding to SSB C-terminal tail, primary screen, biochemical, AlphaScreen; AlphaScreen SSBct-PriA binding, biotinylated peptide; inhibition, % at 33 µM; 430,000 compounds, 0.6% hits; AID 1272365, 2023; in the data active = inhibition mostly above about 37%, no sharp cut-off; inactive = mostly below about 20%;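 note: plate controls were negative control peptide for no effect and reference peptide for full effect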
Mtb betalactam: beta-lactam sensitization of Mtb H37Rv, H37Rv | M. tuberculosis H37Rv growth with meropenem, percent inhibition | inhibition, % at 25 µM | 330,000 compounds, 0.27% hits | AID 434955, 2010; call rule not given here;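 note: growth measured after seven days incubation then overnight dye step; 0% = bacteria only wells and 100% = bacteria with antibiotic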
Rv3671c protease: Rv3671c serine protease inhibitors, primary screen, biochemical, fluorescence polarization, M. tuberculosis H37Rv; inhibition, % at 5.96 µM; 320,000 compounds, 0.048% hits; AID 2606, 2010; in the data active = inhibition above about 38%;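 note: extracellular domain of Rv3671c used as enzyme; 0% = enzyme with DMSO and 100% = no enzyme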
Target sequence (P9WHR9 whole entry, looked up, the tested form may be a part): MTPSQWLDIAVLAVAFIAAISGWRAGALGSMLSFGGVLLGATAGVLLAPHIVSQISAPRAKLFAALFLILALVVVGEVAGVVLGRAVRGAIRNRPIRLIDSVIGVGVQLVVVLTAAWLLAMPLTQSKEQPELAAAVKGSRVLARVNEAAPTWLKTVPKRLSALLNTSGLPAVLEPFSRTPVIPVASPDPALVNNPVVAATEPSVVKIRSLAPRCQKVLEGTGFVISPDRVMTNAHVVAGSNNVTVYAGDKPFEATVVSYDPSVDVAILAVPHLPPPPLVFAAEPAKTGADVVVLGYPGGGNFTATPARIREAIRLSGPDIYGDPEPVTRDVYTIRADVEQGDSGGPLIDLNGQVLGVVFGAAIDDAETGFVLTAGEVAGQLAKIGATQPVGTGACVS
Starred values were filed as active, the others as inactive; · = no result shown; ! = not confirmed by another sample.

SMILES	RecA intein inh	UGM FP inh	SSB-PriA inh	Mtb betalactam	Rv3671c protease
Oc1ccccc1Nc1nc(NCc2ccccc2)c2ccccc2n1	0	1	50*	100	2
COc1cc(Cn2nc(C3CC3)c3cnn(-c4ccccc4)c3c2=O)cc(OC)c1	·	·	-7	·	·
COCc1[nH]nc2c1C(c1ccc(OC)cc1)C(C#N)=C(N)O2 (stereo unspecified)	58*	2	1	-2	-5
CC(=NNC(=O)C1(C)CC1(Br)Br)c1cccc(NC(=O)C2CCC2)c1 (stereo unspecified)	·	·	-2	·	·
COc1cc(C=C(c2nc3ccccc3s2)c2nc3ccccc3s2)ccc1O	51*	-1	37	7	3
Cc1ccc(C2C(C#N)=C(N)Oc3n[nH]c(-c4ccccc4)c32)o1 (stereo unspecified)	88*	3	9	5	-7
O=C(O)CCc1ccc(-c2ccccc2)o1	1	-2	-12	-2	-2
CCOC(=O)Cc1[nH]nc2c1C(c1ccsc1)C(C#N)=C(N)O2 (stereo unspecified)	57*	0	-18	4	4
O=[N+]([O-])c1ccc(Nc2ccccc2)c2nonc12	9	-3	-7	89	-2
Cn1cccc1Cc1nnc(SCC(=O)Nc2ccc3c(c2)OCCO3)n1-c1ccc(F)cc1	2	-3	12	0	-4
CCOc1cccc2sc(N(CCCN(C)C)C(=O)c3ccc(S(=O)(=O)N(C)Cc4ccccc4)cc3)nc12	7	3	38*!	73	-4
Cn1c(=NC(=O)/C=C/c2cccs2)sc2cc(Cl)ccc21	·	·	-13	·	·
O=[N+]([O-])c1cc(CN2CCOCC2)c2cccnc2c1O	·	·	92*	·	·
CC(C)CCN1C(=O)C(C)(C)COc2ccc(NC(=O)COc3ccccc3F)cc21	·	·	-18	·	·
CCOC(=O)CSc1nnc(CNC(=O)c2ccc(OC)cc2)n1-c1cccc(C(F)(F)F)c1	·	·	1	·	·
c1ccc(CN2CCNCC2)nc1	-1	3	6	-1	0
O=[N+]([O-])c1ccc(C2CCCCC2=NOCc2ccccc2F)c([N+](=O)[O-])c1 (stereo unspecified)	·	·	50*	·	·
O=C(Nc1cnc(Oc2ccccc2)nc1)C1CCCC1	·	·	-6	·	·
Cc1oc2c(c1C(=O)c1ccccc1)C(=O)C(=O)c1ccccc1-2	12	0	26	14	-48
O=C(Cc1csc(Nc2ccc(F)cc2)n1)NCc1ccco1	·	·	5	·	·
CN(C)C(=O)N1CCN(S(=O)(=O)c2ccc3ccccc3c2)CC1	·	1	-4	-3	-3
CCOc1ccc(-c2ccc(=O)n(CC(=O)Nc3cc(C(F)(F)F)ccc3Cl)n2)cc1	·	·	-4	·	·
CS(=O)(=O)c1ccc(CC(=O)Nc2nnc(Cc3ccc4c(c3)OCCO4)o2)cc1	·	·	47*	·	·
CC(C)COc1ccc(C(O)=C2C(=O)C(=O)N(CCN(C)C)C2c2ccncc2)cc1 (stereo unspecified)	·	·	3	·	·
CCOC(=O)CN1C=C(c2ccc3ccccc3n2)C(C[N+](=O)[O-])c2ccccc21 (stereo unspecified)	-115	17*	-8	-8	5
SMILES	RecA intein inh	UGM FP inh	SSB-PriA inh	Mtb betalactam	Rv3671c protease
COc1ccc(Br)cc1CNc1ccc2[nH]c(=O)[nH]c2c1	-3	-1	39*	3	9
CCOc1ccc(NC(=S)Nc2cccc3ccccc23)cc1	4	-1	50*	74	0
COc1ccc2[nH]cc(S(=O)(=O)c3ccc(F)cc3)c(=O)c2c1	-1	1	104*	0	7
CCCCNC(=S)NCc1ccc2c(c1)cc(C)n2C	2	3	83*	56	8
COc1ccc(Cl)cc1NC(=O)C1CN(C(=O)c2ccc3c(c2)OCO3)C1	·	·	-2	·	·
CCn1ccnc1CNCc1cn(-c2cc(C)ccc2C)nc1-c1ccccc1	0	-1	87*	84	-3
O=[N+]([O-])c1cc(CN2CCN(Cc3ccccc3)CC2)ccc1Sc1ccc(Cl)cc1	·	·	58*	·	·
CC1(CC(=O)N/N=C/c2ccc(OCc3ccc(Cl)cc3Cl)cc2)OCCCO1	39*	3	·	-2	-11
Cc1c(C=NN2C(=O)C3C4C=CC(C4)C3C2=O)c2ccccc2n1C (stereo unspecified)	·	·	2	·	·
CCCN1CCCc2cc(CCNS(=O)(=O)c3ccc(CC)s3)ccc21	·	·	60*	·	·
O=[N+]([O-])c1cc(S(=O)(=O)NC2=NCCCCC2)ccc1NCC1CCCCC1	1	-1	41*	5	5
CCOCCCn1c(SCC(=O)Nc2oc(C)c3c(C)n[nH]c(=O)c23)nc2ccccc2c1=O	·	·	10	·	·
Cc1cc(C)cc(NC2=C(N)C(=O)c3ccccc3C2=O)c1	5	-2	54*	2	-54
CCCCCCCCCCCCSCc1ccc(O)c2ncccc12	·	·	53	·	·
Cc1ccc(SCc2cc(=O)n3[nH]c(C)nc3n2)cc1	3	2	-15	38	-2
CS(=O)(=O)N(CC(=O)N1CCCCC1)Cc1ccccc1	·	1	59*	-8	-1
O=C(OCc1cc(-c2cc3ccccc3o2)on1)C1CC1	·	·	-29	·	·
COc1cc2nc(N(CCCN(C)C)C(=O)c3ccc(C(=O)c4ccccc4)cc3)sc2cc1OC	-2	-2	37*!	-5	8
CCCCC(=O)NN=Cc1ccc(Sc2cccc3cccnc23)o1	·	·	100*	·	·
O=C(NN=Cc1ccccc1F)c1cccc(NC(=O)c2ccccc2Cl)c1	·	·	0	·	·
Cc1ccc(-n2nc(C)c3c2OC(N)=C(C#N)C3c2ccc(F)cc2)cc1 (stereo unspecified)	60*	-2	22	-6	-57
CC1CCN(S(=O)(=O)c2ccc(NC(=O)c3ccncc3)cc2)CC1	0	-2	-4	-3	-8
CO[C@@H](CNC(=O)C(=O)Nc1cc(Cl)ccc1C#N)c1ccccc1C	·	·	-5	·	·
N#Cc1nc(-c2cccs2)oc1NCc1ccccc1Cl	6	0	45*	74	-4
Cc1cc2cc(CN(Cc3ccc4c(c3)OCO4)C(=O)c3cnccn3)c3nnnn3c2cc1C	-2	2	39*	-8	2
SMILES	RecA intein inh	UGM FP inh	SSB-PriA inh	Mtb betalactam	Rv3671c protease
COC(=O)c1ccc(NC(=O)CSc2nnc(NC(=O)/C=C/c3ccc4c(c3)OCO4)s2)cc1	·	·	-1	·	·
COc1ccc(N=c2cc(-c3ccc(OC)cc3)oc3ccccc23)cc1	10	·	53*	-4	0
CC(=O)NC(Cc1ccccc1)C(=O)OCC(=O)c1ccc(Br)cc1 (stereo unspecified)	4	0	3	0	-5
Cc1ccc(S(=O)(=O)Nc2nccs2)cc1[N+](=O)[O-]	-2	-2	-3	-10	-9
COc1ccc(C(=S)Nc2ccc(C)cc2)cc1	2	1	-2	-19	-9
CCCCCCCCSCc1ccc(O)c2ncccc12	·	·	73*	·	·
O=C(/C=C/c1cccs1)Nc1scc(-c2ccccc2)c1C(=O)O	47*	·	6	·	·
CCCCN1C(=O)C(NC(C)=O)c2cc(Br)ccc21 (stereo unspecified)	-4	-3	18	-4	-1
CC(=O)C(=Nc1ccc(Cl)cc1Cl)NNc1cccc(Cl)c1	34*	0	59	94	-4
O=C(NN=Cc1c[nH]c2ccc(Br)cc12)C1CC1	·	·	-8	·	·

Source: PubChem BioAssay
